Bioassay records as filed in PubChem.
An excerpt weighted towards active compounds, which were near 4.1% of everything screened.
NLRP3 yeast inh: NALP3 inhibition in yeast. inhibition, % at 10 µM. AID 2825. actives 0.39% (n = 330,000). Yeast reconstituted NLRP3/ASC/caspase-1, beta-gal luminescence, 24 h;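 active = inhibition of 50% or more; inactive = inhibition below 50%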;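 also: plate controls were induced DMSO wells for no effect and uninduced yeast grown without galactose for full effect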
tim10-1 inh: growth inhibitors of tim10-1 mutant yeast; S. cerevisiae tim10-1 ts strain growth, BacTiter-Glo, 24 h; inhibition, % at 20 µM; actives 2.2% (n = 330,000); AID 463190;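 active = inhibition of at least 40%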;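 also: mutant grown at 25 °C; 0% = DMSO wells with yeast and 100% = wells holding no yeast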
TIM10 inh: growth inhibitors of TIM10 yeast strain | S. cerevisiae TIM10 strain growth, BacTiter-Glo luminescence, 24 h | inhibition, % at 10 µM | actives 1.4% (n = 330,000);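 active = inhibition of 40% or more at the single tested concentration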;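 also: wild-type TIM10 isogenic control strain grown at permissive 25 °C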
tim23-1 inh: tim23-1 yeast growth inhibition. S. cerevisiae tim23-1 growth, BacTiter-Glo luminescence, 24 h. inhibition, % at 20 µM. actives 1.3% (n = 330,000);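 active = growth inhibition of the mutant yeast at or above 50%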;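 also: temperature-sensitive mutant grown at 25 °C; plate controls were DMSO-treated mutant yeast for no effect and medium wells lacking yeast for full effect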
NALP1 yeast inh: inhibitors of NALP1 inflammasome in yeast | inhibition, % at 10 µM | actives 0.61% (n = 280,000) | S. cerevisiae NALP1/ASC/caspase-1 growth, X-gal OD620, 72 h | AID 2071; in the data active = inhibition mostly above about 24%, no sharp cut-off; inactive = mostly below about 32%
NALP3 confirm: confirmation of NALP3 inhibitors in yeast; shares compounds with NLRP3 yeast inh; yeast expressing human NALP3, luminescence; inhibition, % at 10 µM; actives 81% (n = 1,300); in the data active = inhibition above about 48%
Casp1 ASC ctr: active in yeast caspase-1-ASC counter-screen for NALP3 inhibitors | shares compounds with NLRP3 yeast inh | yeast expressing Caspase-1-ASC, luminescence counter screen | actives 66% (n = 1,000) | inhibition, % at 10 µM
NALP3 retest: retest-confirmed inhibitor of NALP3 in yeast | shares compounds with NLRP3 yeast inh | yeast expressing human NALP3, luminescence read-out | inhibition, % at 10 µM | actives 53% (n = 1,000) | AID 488794
* marks the source's active call; other numbers are inactive results; . = no result given. Rule as the data show it, unless noted: active = inhibition above about 50%; inactive = the rest.

SMILES | NLRP3 yeast inh | tim10-1 inh | TIM10 inh | tim23-1 inh | NALP1 yeast inh | NALP3 confirm | Casp1 ASC ctr | NALP3 retest
COc1cccc(NC(=O)c2cnn(-c3ccccc3)c2C)c1 | 51* | -3 | 1 | 22 | 9 | 59* | 50 | 44
CC1(c2nnc(-c3ccccc3)o2)CC(c2ccc(Cl)cc2)=NO1 (stereo not given) | 52* | 6 | -21 | 27 | 6 | 56* | 26 | 22
Fc1ccc(-c2cc3nc(-c4ccccc4)cc(N4CCOCC4)n3n2)cc1 | 28 | 2 | 0 | -7 | -3 | . | . | .
COc1ccccc1NC(=O)Nc1ccc(C)cn1 | 61* | 0 | -16 | 25 | -3 | 76* | 68* | 65*
COc1cccc(CNCc2ccccc2Br)c1OC | 21 | 0 | 4 | 10 | 17 | . | . | .
CCCSc1nnc(Sc2nnnn2-c2ccccc2)s1 | 58* | 25 | -17 | 39 | 13 | 66* | 60* | 46
O=C(Nc1ccccc1N1CCCC1)c1ccc([N+](=O)[O-])cc1Cl | 20 | 31 | 13 | 15 | 15 | . | . | .
CCOC(=O)Cc1csc(NC(=O)c2cccc(Cl)c2)n1 | 64* | -35 | -13 | 20 | . | 60* | 68* | 54*
CCN1C(=O)/C(=C\N(C)C)c2ccccc21 | -10 | 14 | 2 | -1 | 3 | . | . | .
c1ccc(Sc2cccc3ccccc23)c(CNC2=NCCN2)c1 | 74* | -34 | 10 | 13 | 78* | 63* | 49 | 70*
O=C1Nc2ccccc2S/C1=C/c1cccs1 | 65* | -3 | 19 | 31 | . | -1 | . | .
CSc1nc2ccc(NC(=O)c3ccco3)cc2s1 | 51* | -71 | -38 | 21 | 39 | 58* | 56* | 54*
CCCC1CCC(c2ccc(OCC)cc2)=CC1=O (stereo not given) | 52* | -5 | -13 | 9 | 21 | 62* | 40 | 50
COc1ccc(NS(=O)(=O)c2cccc(C(=O)NNC(=O)c3ccc(=O)[nH]c3)c2)cc1 | 5 | -12 | 4 | -7 | . | . | . | .
CCCCOc1ccc(C(=O)Oc2ccc(C)nc2)cc1 | 80* | 30 | 21 | 32 | 28 | 87* | 92* | 84*
Cc1ccc(C(=O)NCC(=O)Nc2ccc(Cl)cc2)s1 | 9 | -69 | -43 | -12 | . | . | . | .
Cc1ccc2c(c1)CCCN2C(=O)c1cc(C)c(C)s1 | 52* | 14 | -12 | 24 | . | 59* | 44 | 35
COc1ccc(S(=O)(=O)N2CCCCCC2)cc1C(=O)N(C)CC(=O)Nc1cc(C)ccc1C | 25 | 18 | -3 | 13 | -1 | . | . | .
C[C@H](NC(=O)c1[nH]cnc1C(=O)Nc1ccc(Cl)cc1)C(=O)OC(C)(C)C | 58* | 17 | 11 | 37 | . | 65* | 30 | 25
Cc1cc(C(=O)COC(=O)c2csc3c2CCCC3)c(C)n1C | 54* | -10 | 2 | 12 | -6 | 62* | 33 | 23
Cc1cc(C)c(S(=O)(=O)c2ccccc2)c(=O)[nH]1 | 13 | 1 | -9 | 4 | 4 | . | . | .
CCOc1ccccc1NC(=O)COc1cccnc1[N+](=O)[O-] | 59* | 4 | 6 | 28 | . | 74* | . | .
COc1ccc(NC2CCCN(C(=O)CCN3Cc4ccccc4C3=O)C2)cc1 (stereo not given) | 7 | 26 | 10 | 13 | 6 | . | . | .
CO/N=C(\Cn1ncc(N2CCCC2)c(Cl)c1=O)c1ccc(Cl)cc1 | 70* | 12 | -29 | 28 | 22 | 73* | 75* | 60*
CN(C)CCC(=O)N1c2ccccc2Sc2ccc(C(F)(F)F)cc21 | 25 | 22 | 16 | 26 | 22 | . | . | .
SMILES | NLRP3 yeast inh | tim10-1 inh | TIM10 inh | tim23-1 inh | NALP1 yeast inh | NALP3 confirm | Casp1 ASC ctr | NALP3 retest
CCc1ccccc1NC(=O)CSc1ccsc1[N+](=O)[O-] | 11 | 4 | 7 | 9 | 2 | . | . | .
CCc1ccc(N2CC(C(=O)Nc3ccc4c(c3)OCO4)CC2=O)cc1 (stereo not given) | 5 | 10 | 12 | 11 | . | . | . | .
CCCCC(CC(O)COCCC)c1n[nH]c(=S)n1-c1ccccc1 (stereo not given) | 12 | 11 | 10 | 7 | 45 | . | . | .
CSCc1cc(N(C)c2ccccc2)nc(-c2ccccn2)n1 | 67* | -41 | 19 | -56 | -3 | 71* | 74* | 81*
CN1CCN(/N=C/c2ccc(OCc3ccccc3)cc2)CC1 | 37 | 3 | 1 | 20 | 25 | . | . | .
COc1ccccc1NC(=O)Nc1ncccc1C | 60* | -3 | -3 | 21 | 26 | 71* | . | .
CC(=O)N1CCN(C(=S)c2ccc(N(C)C)cc2)CC1 | 1 | 17 | 10 | 9 | -13 | . | . | .
CC1(C)C2CC[C@]3(C)C(CC=C4[C@@H]5C[C@@](C)(CO)[C@@H]6C[C@@]5(CC[C@]43C)C(=O)O6)[C@@]2(C)CC[C@@H]1O (stereo not given in full) | 55* | -17 | -31 | -4 | . | 58* | 28 | 30
CCc1ccc(-c2nc(CS(=O)CC(=O)O)c(C)o2)cc1 (stereo not given) | 18 | 0 | 19 | 18 | . | . | . | .
O=C(Nc1ccc2c(c1)oc1ccccc12)c1cccnc1 | 74* | -19 | 21 | 44 | -2 | 60* | 44 | 40
N#Cc1nc(COc2ccccc2)oc1N1CCCCC1 | 62* | 22 | -10 | 24 | -3 | 70* | 60* | 48
O=C(NNC(=O)c1c(O)c2ccccc2[nH]c1=O)c1ccccc1Br | 57* | -23 | 20 | 33 | 13 | 72* | 47 | 47
O=S(=O)(c1cccc(COc2ccc(Cl)cc2Cl)c1)N1CCOCC1 | -2 | 24 | -13 | 29 | 5 | . | . | .
O=S(=O)(c1ccc2c(c1)oc1ccccc12)N1CCOCC1 | 20 | 7 | 14 | 15 | 11 | . | . | .
Cc1ccc(N2C(=O)C3N=NN(CC(=O)N4N=C(c5ccccc5)CC4c4ccccc4)C3C2=O)cc1 (stereo not given) | 65* | 4 | 20 | 24 | -21 | 61* | 18 | 36
COc1cc(C)c(S(=O)(=O)N2CCCC2)cc1C | 77* | 3 | -10 | 19 | 24 | 83* | 87* | 65*
CCOC(=O)C1CCN(C(=O)CN(C)S(=O)(=O)c2ccc3c(c2)c(=O)n(C)c(=O)n3C)CC1 | 0 | 6 | 8 | 16 | 14 | . | . | .
CCc1cc(C(=O)NCC(c2ccc(OC)cc2)N2CCOCC2)sc1C (stereo not given) | 5 | 4 | -4 | 7 | . | . | . | .
CC(=O)Oc1cccc(C(=O)Nc2ccccc2C(=O)N2CCCC2)c1 | 13 | 11 | 8 | 13 | 9 | . | . | .
COc1ccccc1CNc1ncccc1[N+](=O)[O-] | 50* | -5 | 6 | 1 | 24 | 48* | 37 | 39
O=C1CC(c2ccc(O)c(O)c2)Oc2cc(O)cc(O)c21 (stereo not given) | 4 | 0 | -2 | 1 | -10 | . | . | .
